# Screens: PubChem, several laboratories
# sdo1 growth: restores growth of sdo1-depleted yeast. S. cerevisiae sdo1-depleted JHY4D growth rescue, OD600 30 h; active compounds read high; pdr5 snq2 efflux-pump mutant strain. z-score at 10 µM. actives 0.21% (n = 140,000);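 active = z-score above 3 at both the 24 hr and the 30 hr optical density reads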;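 note: z-score against mean and SD of all compound wells on the same plate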
# ROMK mod: modulators of human ROMK potassium channel; P48048; Tet-inducible ROMK, thallium flux fluorescence; actives lie on both sides; B-score at 10 µM; actives 2% (n = 130,000);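 active = signal ratio slope over the read window, or its plate-corrected B-score, at least 3 SD from the plate mean, either direction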;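 note: B-score of the F/F0 ratio slope over 7 to 12 s after thallium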
# Target sequence (P48048 whole entry, looked up): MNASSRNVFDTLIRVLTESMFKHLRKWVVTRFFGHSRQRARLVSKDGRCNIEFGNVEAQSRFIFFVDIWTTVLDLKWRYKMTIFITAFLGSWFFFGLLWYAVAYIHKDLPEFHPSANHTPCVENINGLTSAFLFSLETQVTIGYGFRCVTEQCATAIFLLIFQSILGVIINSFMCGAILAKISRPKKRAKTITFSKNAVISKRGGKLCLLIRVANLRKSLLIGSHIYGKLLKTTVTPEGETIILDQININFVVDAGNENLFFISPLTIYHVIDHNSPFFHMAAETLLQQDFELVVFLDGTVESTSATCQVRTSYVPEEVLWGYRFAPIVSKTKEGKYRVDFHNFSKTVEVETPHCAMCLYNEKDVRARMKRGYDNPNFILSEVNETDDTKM
# INS promoter inh: TRM-6 insulin promoter activity inhibition; AID 1273; inhibition, % at 2 µM; TRM-6 cells (human fetal islet line), insulin promoter-eGFP reporter, imaging; reporter expression induced with tamoxifen; actives 0.9% (n = 130,000);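 active = inhibition above the mean plus 3 SD, with well images judged a real hit on visual review, cut at about 60% in these data, passing the limit was not always enough; inconclusive = inhibition over the cutoff but images rejected on review; inactive = inhibition not above the cutoff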
# Measles CPE: protection of cells from measles virus; Measles virus-infected cells, CPE protection, absorbance; protection (pct of control), % at 4 µM; actives 1.5% (n = 140,000); AID 841; in the data active = protection mostly above about 24%, no sharp cut-off; inactive = mostly below about 26%
# ROMK hit retest: confirmation of human ROMK potassium channel modulators. shares compounds with ROMK mod. ROMK thallium flux, fluorescence ratio; active compounds read low. normalized thallium flux (F/F0 slope) at 10 µM. actives 54% (n = 3,000). AID 1917;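 active = Flux at 10 µM at least 3 SD below or above vehicle control mean in one or both replicates; inconclusive = no clear call, values can overlap the other calls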
# The depositor's hits bear a star; i = inactive; ? = inconclusive; nt = no result given. The list is not random: actives were taken first. Their share in the collection is about 3%.
SMILES,sdo1 growth,ROMK mod,INS promoter inh,Measles CPE,ROMK hit retest
CN(CCn1ccnc1)Cc1cn(-c2ccccc2)nc1-c1ccc2c(c1)OCO2,nt,-4.6*,-17,nt,0.052*
O=C1CCc2cc(S(=O)(=O)N3CCCC3C(=O)NC3CCCCCCC3)ccc2N1 (configuration not stated),1.9,nt,nt,6,nt
CC1(C)C(C=C(Cl)Cl)C1C(=O)N1CCN(c2ccccc2)CC1 (configuration not stated),-2.3,nt,-32,9,nt
CCCS(=O)(=O)c1c(S(=O)(=O)CCC)c2ccc(C(N)=O)cn2c1C(=O)c1ccc(OC)cc1,nt,-2.7,11,nt,0.061*
Cc1ccc(-n2c(-c3ccc(Br)cc3)c[n+]3c2CCc2ccc4cccnc4c2-3)cc1,-1.8,nt,-16,2,0.034*
CCCCCCCCCn1c2c(c(=N)c3c1CCC3)CCC2,-2.3,nt,-177,8,0.043*
COc1ccc(Br)cc1CN(C)CC(=O)Nc1c(Cl)cccc1Cl,-1.3,nt,nt,25,nt
Cc1cccc(N2CCN(C(=O)CCCSc3nc4ccccc4[nH]3)CC2)c1C,-1.3,nt,38,10,nt
COc1ccc(NC(=O)CN2C(=O)CC(C)(C)S(=O)(=O)c3ccccc32)cc1,-0.09,nt,nt,6,nt
Cn1c(CNc2ccc(Cl)cc2)nnc1SCc1ccccc1,-2.6,nt,-10,2,nt
CCCn1c(SCC(=O)NC23CC4CC(CC(C4)C2)C3)n[nH]c1=O,0.34,nt,12,28,nt
N#Cc1ccc(NC(=O)COC(=O)CCNS(=O)(=O)c2ccccc2)cc1,-0.34,nt,22,17,nt
CC(C)(C)Nc1nc(NN)nc(NC(C)(C)C)n1,1.3,-5.2*,nt,2,0.051*
CC1=C(C)CS(=O)N(c2ccc(S(N)(=O)=O)cc2)C1 (configuration not stated),0.37,nt,34,14,nt
CCOC(=O)Cc1ccc(NCc2ccc(Cl)cc2)cc1,nt,-0.56,nt,nt,nt
O=S(=O)(c1ccccc1)n1ccc2cccnc21,1.1,nt,45,3,nt
CCOCCCNC(=O)Cc1ccc(OC)c(OC)c1,0.59,nt,54,10,0.083
Cc1sc2ncnc(NC3CCN(Cc4ccccc4)CC3)c2c1C,nt,-3.7*,-12,nt,?
Cc1nc2ncccn2c1-c1csc(Nc2ccc(N(C)C)cc2)n1,nt,7.2*,-42,nt,0.093
Cc1cc(NC(=O)CSCC(=O)N(c2cccc(Cl)c2)C(C(=O)NC2CCCCC2)c2ccc(O)c(O)c2)no1 (configuration not stated),0.72,-4.8*,-29,6,0.056*
CNC(=O)c1[nH]cnc1C(=O)Nc1ccc(OC)cc1,nt,3.4*,nt,nt,0.087
CCC(=O)c1ccc(OCC(O)Cn2c(C)nc3ccccc32)cc1 (configuration not stated),0.21,-1.7,-375,8,nt
CCSc1nnc2nc(C)cc(C)n12,0.91,1.9*,46,12,0.08
CCCCCOc1ccc(CSC(=N)N)cc1[N+](=O)[O-],-0.58,nt,-23,9,0.052*
CCOc1cccc(C(=O)NC(=S)Nc2ccc(Cl)cc2C(=O)O)c1,nt,0.88,nt,nt,nt
SMILES,sdo1 growth,ROMK mod,INS promoter inh,Measles CPE,ROMK hit retest
CCCCn1c(=N)n(CCOc2ccc(C)cc2)c2ccccc21,1.2,-3.5*,0,6,0.051*
CSc1nccc(-c2nn(-c3ccc(C)cc3)ccc2=O)n1,0.16,4.4*,8,21,0.093
CCN1CCN(c2ncnc3c2cnn3-c2ccccc2)CC1,-0.14,nt,nt,7,nt
O=C(CSc1nnc(Cn2c(=O)sc3ccccc32)n1CCc1ccccc1)N1CCCC1,1.1,nt,nt,13,0.078
O=[N+]([O-])c1cc(/C=N/O)ccc1N1CCCC1,nt,-3.4*,7,nt,?
O=Cc1s/c(=N\S(=O)(=O)c2ccccc2)n(CCCCl)c1Cl,nt,-6.1*,nt,nt,0.043*
CC1=Nc2ccccc2N=C(NC(=O)CN2CCN(c3ccccc3)CC2)C1c1ccccc1 (configuration not stated),nt,3.2*,nt,nt,0.084
CC1=NN(C(=O)c2ccccc2Cl)C(O)(c2cccnc2)C1 (configuration not stated),nt,0.25,50,nt,?
CCOC(=O)c1c(CSc2ccccc2)n(C)c2cc(Br)c(OCC(O)CNC(CO)(CO)CO)cc12 (configuration not stated),-0.08,-5.2*,-36,2,0.056*
Cc1noc(C)c1COc1ccc(C(=O)OCC(=O)Nc2ccc3c(c2)OCO3)cc1,-0.71,nt,-14,4,0.072
Cc1ccc(O)c(C(=O)c2cnc3c(c2)c(C)nn3-c2ccccc2)c1,-1.1,nt,-23,14,nt
CCOc1ccc(NC(=O)C(C)Oc2ccccc2C(=O)Nc2ccc(C)c(Cl)c2)cc1 (configuration not stated),0.3,nt,8,9,nt
CCn1nnc(-c2ccccc2NC(=O)c2cnccn2)n1,nt,nt,-142,nt,nt
CCSc1nccc(-c2nn(-c3ccc(C)cc3)ccc2=O)n1,-0.01,3.1*,nt,7,0.088
COc1ccccc1-c1nn2c(-c3ccco3)nnc2s1,-1.5,-1.3,nt,5,0.057*
Cc1cc(C)n2nc(/C(C#N)=C/c3ccccn3)c(C#N)c2n1,nt,-2.4*,-48,nt,0.044*
CC1CCCC(=C\c2ccccc2)/C1=N/O (configuration not stated),-1.4,-1.2,10,11,nt
NC(=O)C1=NOC(CNc2ncc(C(F)(F)F)cc2Cl)C1 (configuration not stated),0.43,2.4*,22,1,0.088
COc1cc(/C=C(\C#N)C(=O)Nc2ccccc2C(=O)O)cc(Cl)c1OC,nt,-4.6*,nt,nt,0.057*
CCCC(=Nc1ccccc1OC)C1=C(O)CC(c2ccccc2)CC1=O (configuration not stated),-1.5,0.51,33,2,nt
CCOC(=O)Cn1c(-c2ccccc2)nc2ccccc2c1=O,-0.97,-0.012,nt,8,nt
Cc1oc(-c2ccccc2F)nc1CN1CCC(C(=O)NC2CCCCCCC2)CC1,0.23,-4.6*,nt,3,0.058*
CCOC(=O)C1(Cc2ccccc2)CCN(Cc2cn(CC(=O)OC)c3ccccc23)CC1,nt,-3.3*,nt,nt,0.055*
Cn1c(=O)c2c(nc(N3CCN(Cc4ccccc4)CC3)n2CCCc2ccccc2)n(C)c1=O,-1,nt,-62,7,0.058*
CCCCN(CCCC)C(=O)CSc1nnc2n(C)c(=O)c3c4c(sc3n12)CCCC4,-1.1,-3.6*,24,23,0.049*
CCN1CCN(c2ncnc3c2sc(=S)n3-c2ccccc2)CC1,0.03,nt,nt,3,nt
O=c1[nH]sc2ccccc12,nt,-4.5*,-55,nt,0.052*
CN1CCN(c2ccccc2NC(=O)c2cccc([N+](=O)[O-])c2)CC1,nt,-0.59,nt,nt,nt
CCc1ccccc1NC(=O)CSc1nc2n[nH]c(C)c2c(=N)n1-c1cccc(OC)c1,-0.31,nt,23,15,nt
